In PMC11006913:
Numbering of substitutions follows the chain as printed.

What was measured:
Assay in all cases: PBM; 200 nM protein, PBS
Conditions in all cases: dsDNA, one strand shown
PAX4 [1] = target: T1, PAX4 (Homo sapiens, UniProt O43316 9-242)
T1 sequence: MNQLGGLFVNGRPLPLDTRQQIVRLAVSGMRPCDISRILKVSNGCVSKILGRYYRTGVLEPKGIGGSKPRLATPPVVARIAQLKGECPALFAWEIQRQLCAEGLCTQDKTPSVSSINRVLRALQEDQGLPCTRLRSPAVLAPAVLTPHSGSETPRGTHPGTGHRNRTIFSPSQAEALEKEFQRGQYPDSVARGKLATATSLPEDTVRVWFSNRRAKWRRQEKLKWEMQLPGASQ

PAX4 [2] = target: T2, PAX4 (Homo sapiens, UniProt O43316 9-242, R200Q)
T2 sequence: T1 sequence with R192Q

PAX4 [3] = target: T3, PAX4 (Homo sapiens, UniProt O43316 9-242, F177V)
T3 sequence: T1 sequence with F169V

PAX4 [4] = target: T4, PAX4 (Homo sapiens, UniProt O43316 9-242, R227W)
T4 sequence: T1 sequence with R219W

ALX3 [5] = target: ALX3 (Homo sapiens, UniProt O95076 139-225, N203Q)
ALX3 [6] = target: ALX3 (Homo sapiens, UniProt O95076 139-225, L168V)
ALX3 [7] = target: ALX3 (Homo sapiens, UniProt O95076 139-225, N203S)
PRRX1 [8] = target: PRRX1 (Homo sapiens, UniProt P54821 80-166, F113S)
PRRX1 [9] = target: PRRX1 (Homo sapiens, UniProt P54821 80-166)
ALX4 [10] = target: ALX4 (Homo sapiens, UniProt Q9H161 200-286)
ALX4 [11] = target: ALX4 (Homo sapiens, UniProt Q9H161 200-286, Q225E)
MSX2 [12] = target: MSX2 (Homo sapiens, UniProt P35548 130-214, R199I)
MSX2 [13] = target: MSX2 (Homo sapiens, UniProt P35548 130-214)
ALX3 [14] = target: ALX3 (Homo sapiens, UniProt O95076 139-225)
ALX3 [15] = target: ALX3 (Homo sapiens, UniProt O95076 139-225, L168Q)
MSX2 [16] = target: MSX2 (Homo sapiens, UniProt P35548 130-214, F161Y)
Sequence of MSX2 (Homo sapiens, UniProt P35548 130-214, F161Y) (P35548 130-214 F161Y): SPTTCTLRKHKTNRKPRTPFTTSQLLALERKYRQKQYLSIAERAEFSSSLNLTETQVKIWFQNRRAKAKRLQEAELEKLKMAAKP

Sequence of ALX4 (Homo sapiens, UniProt Q9H161 200-286, Q225E) (Q9H161 200-286 Q225E): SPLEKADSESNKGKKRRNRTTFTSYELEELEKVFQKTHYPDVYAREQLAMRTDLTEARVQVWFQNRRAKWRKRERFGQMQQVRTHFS
Sequence of ALX3 (Homo sapiens, UniProt O95076 139-225, N203Q) (O95076 139-225 N203Q): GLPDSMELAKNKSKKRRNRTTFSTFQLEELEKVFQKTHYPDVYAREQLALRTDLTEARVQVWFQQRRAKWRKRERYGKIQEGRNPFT
Sequence of MSX2 (Homo sapiens, UniProt P35548 130-214) (P35548 130-214): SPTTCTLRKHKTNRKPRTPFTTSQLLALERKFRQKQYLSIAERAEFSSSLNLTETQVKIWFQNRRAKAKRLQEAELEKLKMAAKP
Sequence of PRRX1 (Homo sapiens, UniProt P54821 80-166, F113S) (P54821 80-166 F113S): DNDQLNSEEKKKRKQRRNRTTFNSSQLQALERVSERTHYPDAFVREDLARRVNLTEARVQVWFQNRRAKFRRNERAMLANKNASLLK
Sequence of ALX3 (Homo sapiens, UniProt O95076 139-225, N203S) (O95076 139-225 N203S): as the sequence (O95076 139-225 N203Q) above, with Q65S counted along it
Sequence of ALX3 (Homo sapiens, UniProt O95076 139-225, L168V) (O95076 139-225 L168V): as the sequence (O95076 139-225 N203Q) above, with L30V, Q65N counted along it
Sequence of PRRX1 (Homo sapiens, UniProt P54821 80-166) (P54821 80-166): as the sequence (P54821 80-166 F113S) above, with S34F counted along it
Sequence of ALX4 (Homo sapiens, UniProt Q9H161 200-286) (Q9H161 200-286): as the sequence (Q9H161 200-286 Q225E) above, with E26Q counted along it
Sequence of MSX2 (Homo sapiens, UniProt P35548 130-214, R199I) (P35548 130-214 R199I): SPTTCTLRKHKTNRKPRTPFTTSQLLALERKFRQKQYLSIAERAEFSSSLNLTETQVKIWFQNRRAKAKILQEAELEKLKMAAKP
Sequence of ALX3 (Homo sapiens, UniProt O95076 139-225, L168Q) (O95076 139-225 L168Q): as the sequence (O95076 139-225 N203Q) above, with L30Q, Q65N counted along it
Sequence of ALX3 (Homo sapiens, UniProt O95076 139-225) (O95076 139-225): as the sequence (O95076 139-225 N203Q) above, with Q65N counted along it

ATTAATCG was tested, and the binding signal (PAX4 [1]) was 12.2 upbm affinity estimate (log intensity, higher = more binding, comparable within an allelic series), the binding signal (PAX4 [2]) was 12 upbm affinity estimate (log intensity, higher = more binding, comparable within an allelic series) and the binding signal (PAX4 [3]) was 10.5 upbm affinity estimate (log intensity, higher = more binding, comparable within an allelic series). For the same sequence, the binding signal (PAX4 [4]) was 10.7 upbm affinity estimate (log intensity, higher = more binding, comparable within an allelic series).

TATTAATA was tested, and the binding signal (ALX3 [5]) was 8.75 upbm affinity estimate (log intensity, higher = more binding, comparable within an allelic series), the binding signal (PAX4 [2]) was 11.9 upbm affinity estimate (log intensity, higher = more binding, comparable within an allelic series) and the binding signal (ALX3 [6]) was 9.77 upbm affinity estimate (log intensity, higher = more binding, comparable within an allelic series). For the same sequence, the binding signal (PAX4 [4]) was 11.2 upbm affinity estimate (log intensity, higher = more binding, comparable within an allelic series) and the binding signal (ALX3 [7]) was 8.79 upbm affinity estimate (log intensity, higher = more binding, comparable within an allelic series).

For CCTCATTA, the binding signal (PRRX1 [8]) was 10.7 upbm affinity estimate (log intensity, higher = more binding, comparable within an allelic series) and the binding signal (PRRX1 [9]) was 13.2 upbm affinity estimate (log intensity, higher = more binding, comparable within an allelic series).

GGAGCTCC was tested, and the binding signal (ALX4 [10]) was 7.72 upbm affinity estimate (log intensity, higher = more binding, comparable within an allelic series), the binding signal (ALX4 [11]) was 7.79 upbm affinity estimate (log intensity, higher = more binding, comparable within an allelic series) and the binding signal (MSX2 [12]) was 9.52 upbm affinity estimate (log intensity, higher = more binding, comparable within an allelic series). For the same sequence, the binding signal (ALX3 [5]) was 7.68 upbm affinity estimate (log intensity, higher = more binding, comparable within an allelic series), the binding signal (MSX2 [13]) was 9.28 upbm affinity estimate (log intensity, higher = more binding, comparable within an allelic series) and the binding signal (ALX3 [14]) was 7.41 upbm affinity estimate (log intensity, higher = more binding, comparable within an allelic series). For the same sequence, the binding signal (ALX3 [15]) was 7.7 upbm affinity estimate (log intensity, higher = more binding, comparable within an allelic series), the binding signal (ALX3 [6]) was 7.63 upbm affinity estimate (log intensity, higher = more binding, comparable within an allelic series) and the binding signal (MSX2 [16]) was 9.3 upbm affinity estimate (log intensity, higher = more binding, comparable within an allelic series). The binding signal (ALX3 [7]) was 7.63 upbm affinity estimate (log intensity, higher = more binding, comparable within an allelic series).

In the case of ATTATTAA, the binding signal (PRRX1 [8]) is reported as 11 upbm affinity estimate (log intensity, higher = more binding, comparable within an allelic series), the binding signal (ALX3 [5]) is reported as 8.56 upbm affinity estimate (log intensity, higher = more binding, comparable within an allelic series) and the binding signal (PRRX1 [9]) is reported as 13.2 upbm affinity estimate (log intensity, higher = more binding, comparable within an allelic series).

In the case of ACATTAAT, the binding signal (PAX4 [3]) is reported as 10.5 upbm affinity estimate (log intensity, higher = more binding, comparable within an allelic series).

In the case of GGTCATTA, the binding signal (MSX2 [12]) is reported as 11.6 upbm affinity estimate (log intensity, higher = more binding, comparable within an allelic series), the binding signal (MSX2 [13]) is reported as 12.7 upbm affinity estimate (log intensity, higher = more binding, comparable within an allelic series) and the binding signal (MSX2 [16]) is reported as 12.5 upbm affinity estimate (log intensity, higher = more binding, comparable within an allelic series).

In the case of CCCCCTCG, the binding signal (ALX4 [10]) is reported as 8.09 upbm affinity estimate (log intensity, higher = more binding, comparable within an allelic series), the binding signal (ALX4 [11]) is reported as 7.97 upbm affinity estimate (log intensity, higher = more binding, comparable within an allelic series) and the binding signal (MSX2 [12]) is reported as 9.51 upbm affinity estimate (log intensity, higher = more binding, comparable within an allelic series). The binding signal (MSX2 [13]) was 9.66 upbm affinity estimate (log intensity, higher = more binding, comparable within an allelic series) and the binding signal (MSX2 [16]) was 9.64 upbm affinity estimate (log intensity, higher = more binding, comparable within an allelic series).

With AGGGGGGG the binding signal (PAX4 [1]) was 9.16 upbm affinity estimate (log intensity, higher = more binding, comparable within an allelic series), the binding signal (PAX4 [2]) was 9.15 upbm affinity estimate (log intensity, higher = more binding, comparable within an allelic series) and the binding signal (PAX4 [3]) was 8.93 upbm affinity estimate (log intensity, higher = more binding, comparable within an allelic series). For the same sequence, the binding signal (PAX4 [4]) was 9.07 upbm affinity estimate (log intensity, higher = more binding, comparable within an allelic series).

For CCCTTGCG, the binding signal (ALX4 [10]) was 7.92 upbm affinity estimate (log intensity, higher = more binding, comparable within an allelic series), the binding signal (PRRX1 [8]) was 9.08 upbm affinity estimate (log intensity, higher = more binding, comparable within an allelic series) and the binding signal (ALX4 [11]) was 7.92 upbm affinity estimate (log intensity, higher = more binding, comparable within an allelic series). The binding signal (ALX3 [5]) was 7.69 upbm affinity estimate (log intensity, higher = more binding, comparable within an allelic series), the binding signal (ALX3 [14]) was 7.65 upbm affinity estimate (log intensity, higher = more binding, comparable within an allelic series) and the binding signal (ALX3 [15]) was 7.59 upbm affinity estimate (log intensity, higher = more binding, comparable within an allelic series). The binding signal (ALX3 [6]) was 7.6 upbm affinity estimate (log intensity, higher = more binding, comparable within an allelic series), the binding signal (ALX3 [7]) was 7.67 upbm affinity estimate (log intensity, higher = more binding, comparable within an allelic series) and the binding signal (PRRX1 [9]) was 9.11 upbm affinity estimate (log intensity, higher = more binding, comparable within an allelic series).
